According to the supplement of paper PMC10849652:
About 7,900 targets were measured; listed, in parts, are those with a hit and a random draw of the rest. About 0.6% of all pairs of compound and target were hits.

Assays:
Test in all cases: log2 fold change, soluble protein after heating vs DMSO (PISA); higher = thermal stabilisation; K562 cells, 10 uM, 30 min; active = over 0.2 and 3.5 SD of the protein, either way, in both replicates (recomputed)
[1] = compound: C#Cc1cccc(Nc2ncnc3cc(OCCOC)c(OCCOC)cc23)c1 [erlotinib]
Procedure, shortened: (§1)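 Soluble protein was defined as the supernatant after 21,000xg for 90 min. It came from K562 cells at 2×10^6 cells/mL given 10 μM compound for 30 min, heated in aliquots for 3 min across 48°C-58°C, pooled, and extracted in PBS with 0.5% NP-40 at 4°C, and was quantified by TMTpro 16plex LC-MS/MS with equalised channel sums. Thermal stability against control samples, from duplicates, is reported as log2 fold change.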

[2] = compound: C/C(=N\NC(=O)C1=CC(=CC=C1)S(=O)(=O)N2CCOCC2)/C3=C(C=CC(=C3)Cl)O
Procedure, shortened: as §1

[3] = compound: C1=CC(=C(C=C1Cl)C2=NC3=NC=CN=C3C(=N2)NC4=CC=NC=C4)F
Procedure, shortened: as §1

[4] = compound: C1=CC(=CC=C1C2=NC3=C(N2)C=C(C=C3)C(=O)N)OC4=CC=C(C=C4)Cl
Procedure, shortened: as §1

[5] = compound: C1=CC2=C(C=CC(=C2)/C=C\3/C(=O)NC(=NCC4=CC=CS4)S3)N=C1
Procedure, shortened: as §1

[6] = compound: C1=CC2=NC=CN=C2C=C1/C=C/3\C(=O)NC(=O)S3
Procedure, shortened: as §1

[7] = compound: C1=CC=C(C=C1)C2=NC(=C(N2)C3=CC=NC=C3)C4=CC(=C(C=C4)Cl)O
Procedure, shortened: as §1

[8] = compound: C1=CC=C2C(=C1)C3=NNC4=CC=CC(=C43)C2=O
Procedure, shortened: as §1

[9] = compound: C1CCN(C1)C(=O)NC2=CC=CC(=C2)NC3=NC=C(C(=N3)NCCC4=CN=CN4)Br
Procedure, shortened: as §1

[10] = compound: C1CN(CCC1(CC2=CC=C(C=C2)Cl)N)C3=NC=NC4=C3C=CN4
Procedure, shortened: as §1

Measured: log2 fold change

NDUFA9 (UniProt Q16795)
UniProt Q16795, sequence (Q16795 whole entry, looked up): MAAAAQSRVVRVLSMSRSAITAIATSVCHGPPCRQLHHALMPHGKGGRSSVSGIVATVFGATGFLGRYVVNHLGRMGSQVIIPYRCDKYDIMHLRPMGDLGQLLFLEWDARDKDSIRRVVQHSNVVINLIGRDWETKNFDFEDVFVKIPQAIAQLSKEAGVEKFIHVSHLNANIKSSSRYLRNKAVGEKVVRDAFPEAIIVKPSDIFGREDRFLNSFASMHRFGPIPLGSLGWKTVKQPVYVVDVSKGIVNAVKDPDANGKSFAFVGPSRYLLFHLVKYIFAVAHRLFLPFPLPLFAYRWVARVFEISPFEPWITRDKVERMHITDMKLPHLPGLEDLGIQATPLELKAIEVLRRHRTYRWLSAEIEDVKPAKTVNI
inactive: [1] -0.031 | [2] 0.035 | [3] 0.059 | [4] 0.03 | [5] 0.031 | [6] -0.016 | [7] 0.025 | [8] 0.047 | [9] 0.005 | [10] 0.024

MRPL50 (UniProt Q8N5N7)
inactive: [1] -0.107 | [2] -0.033 | [3] 0.048 | [4] 0.004 | [5] -0.008 | [6] 0.066 | [7] 0.312 | [8] 0.072 | [9] -0.084 | [10] -0.073

MMS19 isoform 8 (UniProt Q96T76)
inactive: [1] -0.01 | [2] 0.001 | [3] 0.044 | [4] -0.025 | [5] 0.113 | [6] 0.053 | [7] 0.05 | [8] 0.016 | [9] -0.01 | [10] -0.01

MYO19 (UniProt Q96H55)
inactive: [1] 0.032 | [2] -0.047 | [3] -0.103 | [4] -0.114 | [5] 0.011 | [6] 0.093 | [7] 0.027 | [8] 0.07

MSH6 (UniProt P52701)
inactive: [1] 0.286 | [2] 0.224 | [3] 0.096 | [4] 0.002 | [5] 0.167 | [6] 0 | [7] 0.102 | [8] 0.137 | [9] -0.095 | [10] -0.143

NDUFAF6 (UniProt Q330K2)
inactive: [1] 0.028 | [2] -0.009 | [3] 0.059 | [4] 0.058 | [5] 0.071 | [6] 0.12 | [7] 0.065 | [8] -0.051 | [9] 0.049 | [10] 0.074

NDUFA7 (UniProt O95182)
inactive: [1] -0.001 | [2] -0.033 | [3] 0.085 | [4] 0.078 | [5] -0.003 | [6] 0.021 | [7] 0 | [8] 0.036 | [9] 0.005 | [10] 0.01

OSTM1 (UniProt Q86WC4)
inactive: [1] 0.034 | [2] 0.111 | [3] 0.077 | [4] 0.107 | [5] -0.106 | [6] 0.001 | [7] 0.044 | [8] -0.047 | [9] -0.035 | [10] -0.002

NTMT1 (UniProt Q9BV86)
UniProt Q9BV86, sequence (Q9BV86 whole entry, looked up): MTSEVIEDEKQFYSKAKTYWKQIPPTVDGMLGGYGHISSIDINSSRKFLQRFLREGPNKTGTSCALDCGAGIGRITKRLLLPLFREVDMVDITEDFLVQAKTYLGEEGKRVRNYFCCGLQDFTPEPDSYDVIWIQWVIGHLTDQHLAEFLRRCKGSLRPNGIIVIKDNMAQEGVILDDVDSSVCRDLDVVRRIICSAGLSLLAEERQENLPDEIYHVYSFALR
inactive: [1] 0.039 | [2] 0.13 | [3] 0.086 | [4] 0.002 | [5] 0.039 | [6] 0.032 | [7] 0.006 | [8] 0.086 | [9] -0.101 | [10] 0.151

MTMR14 (UniProt Q8NCE2)
inactive: [1] -0.019 | [2] 0.009 | [3] 0.047 | [4] 0.037 | [5] 0.002 | [6] 0.009 | [7] -0.038 | [8] -0.05 | [9] -0.05 | [10] 0.028

NUCKS1 (UniProt Q9H1E3)
inactive: [1] 0.045 | [2] -0.098 | [3] -0.002 | [4] -0.029 | [5] -0.052 | [6] 0 | [7] -0.089 | [8] 0.033 | [9] 0.067 | [10] -0.002

MUL1 (UniProt Q969V5)
UniProt Q969V5, sequence (Q969V5 whole entry, looked up): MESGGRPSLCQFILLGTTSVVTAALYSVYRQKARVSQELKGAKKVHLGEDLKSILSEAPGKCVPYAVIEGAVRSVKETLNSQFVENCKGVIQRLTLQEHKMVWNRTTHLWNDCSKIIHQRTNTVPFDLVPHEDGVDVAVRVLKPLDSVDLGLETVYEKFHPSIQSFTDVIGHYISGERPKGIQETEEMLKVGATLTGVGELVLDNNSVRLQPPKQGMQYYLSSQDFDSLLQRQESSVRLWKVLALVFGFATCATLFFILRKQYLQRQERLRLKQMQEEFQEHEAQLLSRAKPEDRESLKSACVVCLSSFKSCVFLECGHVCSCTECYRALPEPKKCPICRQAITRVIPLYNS
inactive: [1] 0.015 | [2] 0.038 | [3] 0.073 | [4] -0.004 | [5] 0.026 | [6] 0.069 | [7] 0.095 | [8] 0.034 | [9] -0.025 | [10] 0.005

OPHN1 (UniProt O60890)
inactive: [1] 0.022 | [2] -0.155 | [3] 0.101 | [4] -0.009 | [5] 0.24 | [6] 0.03 | [7] -0.007 | [8] 0.039 | [9] 0.044 | [10] 0.04

MIS12 (UniProt Q9H081)
inactive: [1] 0.103 | [2] 0.083 | [3] 0.012 | [4] 0.002 | [5] 0.107 | [6] 0.052 | [7] -0.063 | [8] -0.018 | [9] -0.16 | [10] -0.016

NOB1 (UniProt Q9ULX3)
inactive: [1] 0.048 | [2] 0.061 | [3] -0.106 | [4] 0.017 | [5] -0.025 | [6] -0.08 | [7] 0.081 | [8] 0.053 | [9] 0.045 | [10] -0.078

NECTIN2 isoform 2 (UniProt Q92692)
UniProt Q92692, sequence (Q92692 whole entry, looked up): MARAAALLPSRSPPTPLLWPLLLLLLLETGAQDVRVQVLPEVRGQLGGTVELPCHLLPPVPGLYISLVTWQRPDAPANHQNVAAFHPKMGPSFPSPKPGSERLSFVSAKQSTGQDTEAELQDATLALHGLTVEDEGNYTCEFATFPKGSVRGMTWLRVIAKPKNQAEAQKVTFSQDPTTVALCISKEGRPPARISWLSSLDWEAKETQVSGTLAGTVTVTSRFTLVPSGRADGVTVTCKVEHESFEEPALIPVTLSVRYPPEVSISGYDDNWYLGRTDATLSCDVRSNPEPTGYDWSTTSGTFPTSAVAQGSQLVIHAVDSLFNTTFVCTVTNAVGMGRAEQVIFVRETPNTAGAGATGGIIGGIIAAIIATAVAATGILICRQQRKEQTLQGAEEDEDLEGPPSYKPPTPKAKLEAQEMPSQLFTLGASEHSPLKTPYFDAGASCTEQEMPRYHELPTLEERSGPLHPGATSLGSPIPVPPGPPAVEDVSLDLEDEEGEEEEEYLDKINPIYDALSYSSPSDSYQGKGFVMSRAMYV
inactive: [1] -0.151 | [2] 0.006 | [3] -0.386 | [4] 0.117 | [5] 0.168 | [6] -0.345 | [7] -0.029 | [8] -0.034

NNT (UniProt Q13423)
inactive: [1] -0.008 | [2] 0.051 | [3] 0.089 | [4] -0.012 | [5] 0.044 | [6] 0.01 | [7] 0.005 | [8] -0.005 | [9] -0.001 | [10] 0.043

NFATC2IP (UniProt Q8NCF5)
UniProt Q8NCF5, sequence (Q8NCF5 whole entry, looked up): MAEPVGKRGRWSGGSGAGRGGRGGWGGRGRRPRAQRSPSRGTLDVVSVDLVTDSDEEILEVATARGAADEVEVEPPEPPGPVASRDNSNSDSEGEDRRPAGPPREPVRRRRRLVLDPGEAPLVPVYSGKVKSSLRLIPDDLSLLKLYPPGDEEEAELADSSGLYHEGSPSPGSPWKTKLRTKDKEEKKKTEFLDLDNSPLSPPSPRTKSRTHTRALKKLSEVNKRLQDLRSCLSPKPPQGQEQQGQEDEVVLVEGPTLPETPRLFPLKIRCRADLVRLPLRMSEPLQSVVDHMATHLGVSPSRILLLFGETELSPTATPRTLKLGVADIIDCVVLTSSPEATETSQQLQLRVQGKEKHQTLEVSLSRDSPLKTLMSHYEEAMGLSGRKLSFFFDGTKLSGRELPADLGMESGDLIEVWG
inactive: [1] -0.051 | [2] 0.131 | [3] -0.034 | [4] 0.014 | [5] 0.018 | [6] 0.085 | [7] -0.029 | [8] -0.014 | [9] -0.117 | [10] 0.061

NUP98 (UniProt P52948)
UniProt P52948, sequence (P52948 whole entry, looked up): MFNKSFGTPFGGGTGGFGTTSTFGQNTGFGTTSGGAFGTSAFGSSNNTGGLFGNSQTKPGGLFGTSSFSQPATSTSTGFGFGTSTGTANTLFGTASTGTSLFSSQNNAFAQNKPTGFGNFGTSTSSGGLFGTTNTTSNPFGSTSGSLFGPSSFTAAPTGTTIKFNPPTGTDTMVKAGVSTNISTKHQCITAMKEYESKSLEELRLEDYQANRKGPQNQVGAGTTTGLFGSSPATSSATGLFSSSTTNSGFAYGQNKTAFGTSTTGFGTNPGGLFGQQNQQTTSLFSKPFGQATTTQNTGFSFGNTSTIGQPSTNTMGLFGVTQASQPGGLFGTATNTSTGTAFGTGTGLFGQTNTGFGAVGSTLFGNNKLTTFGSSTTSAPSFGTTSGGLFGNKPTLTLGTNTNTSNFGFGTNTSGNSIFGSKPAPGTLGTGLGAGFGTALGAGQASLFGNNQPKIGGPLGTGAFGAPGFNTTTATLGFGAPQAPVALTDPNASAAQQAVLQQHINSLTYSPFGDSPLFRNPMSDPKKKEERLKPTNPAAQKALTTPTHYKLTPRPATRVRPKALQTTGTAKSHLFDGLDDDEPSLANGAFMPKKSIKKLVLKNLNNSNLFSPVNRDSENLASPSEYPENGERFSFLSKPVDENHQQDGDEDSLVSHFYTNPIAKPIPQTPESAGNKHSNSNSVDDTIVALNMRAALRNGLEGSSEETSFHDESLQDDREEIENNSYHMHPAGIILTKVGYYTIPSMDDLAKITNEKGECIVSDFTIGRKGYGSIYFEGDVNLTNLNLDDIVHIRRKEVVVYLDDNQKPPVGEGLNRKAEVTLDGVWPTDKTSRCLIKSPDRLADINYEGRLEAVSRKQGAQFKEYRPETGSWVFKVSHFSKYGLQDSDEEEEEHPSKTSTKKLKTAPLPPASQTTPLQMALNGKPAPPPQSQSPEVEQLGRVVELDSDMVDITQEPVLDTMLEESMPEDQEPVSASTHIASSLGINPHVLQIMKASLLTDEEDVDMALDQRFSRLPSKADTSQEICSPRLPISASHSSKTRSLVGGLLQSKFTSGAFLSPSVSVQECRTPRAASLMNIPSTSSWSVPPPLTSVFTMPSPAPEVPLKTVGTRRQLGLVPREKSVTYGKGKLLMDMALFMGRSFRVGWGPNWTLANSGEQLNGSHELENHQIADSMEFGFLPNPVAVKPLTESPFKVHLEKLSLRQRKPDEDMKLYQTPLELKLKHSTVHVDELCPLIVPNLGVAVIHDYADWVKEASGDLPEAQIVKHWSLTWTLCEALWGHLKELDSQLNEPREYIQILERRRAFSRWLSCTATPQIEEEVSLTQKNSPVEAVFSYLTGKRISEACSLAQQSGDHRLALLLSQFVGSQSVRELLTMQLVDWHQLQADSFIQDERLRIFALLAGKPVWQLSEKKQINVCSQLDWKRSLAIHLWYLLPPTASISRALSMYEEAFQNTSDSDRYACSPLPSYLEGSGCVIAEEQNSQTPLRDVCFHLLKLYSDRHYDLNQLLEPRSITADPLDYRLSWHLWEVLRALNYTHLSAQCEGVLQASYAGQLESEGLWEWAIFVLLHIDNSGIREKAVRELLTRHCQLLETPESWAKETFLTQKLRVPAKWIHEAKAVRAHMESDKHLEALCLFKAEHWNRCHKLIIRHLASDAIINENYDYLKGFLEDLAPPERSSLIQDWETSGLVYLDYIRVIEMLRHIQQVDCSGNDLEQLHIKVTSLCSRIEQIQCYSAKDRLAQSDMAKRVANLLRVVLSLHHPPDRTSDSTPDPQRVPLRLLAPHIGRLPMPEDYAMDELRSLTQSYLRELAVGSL
inactive: [1] 0.063 | [2] 0.01 | [3] -0.085 | [4] -0.013 | [5] -0.011 | [6] 0.035 | [7] -0.015 | [8] -0.217 | [9] -0.06 | [10] -0.012

NRGN (UniProt Q92686)
UniProt Q92686, sequence (Q92686 whole entry, looked up): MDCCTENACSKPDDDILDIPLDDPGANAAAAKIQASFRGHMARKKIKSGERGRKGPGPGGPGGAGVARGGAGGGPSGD
inactive: [1] 0.066 | [2] 0.086 | [3] 0.054 | [4] -0.074 | [5] -0.264 | [6] -0.027 | [7] 0.139 | [8] 0.105

NOSIP (UniProt Q9Y314)
inactive: [1] 0.062 | [2] 0.16 | [3] 0.049 | [4] -0.05 | [5] -0.041 | [6] 0.039 | [7] -0.033 | [8] -0.03 | [9] -0.234 | [10] -0.249

PACS1 (UniProt Q6VY07)
inactive: [1] 0.027 | [2] 0.036 | [3] -0.049 | [4] 0.01 | [5] 0.016 | [6] -0.077 | [7] -0.039 | [8] -0.084 | [9] -0.048 | [10] -0.063

MYL12B (UniProt O14950)
UniProt O14950, sequence (O14950 whole entry, looked up): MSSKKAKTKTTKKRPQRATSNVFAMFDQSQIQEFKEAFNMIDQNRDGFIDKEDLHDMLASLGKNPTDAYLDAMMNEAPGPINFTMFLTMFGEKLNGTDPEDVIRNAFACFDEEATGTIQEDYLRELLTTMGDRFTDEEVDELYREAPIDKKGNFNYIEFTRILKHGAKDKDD
inactive: [1] 0.016 | [2] 0.091 | [3] 0.02 | [4] 0.006 | [5] -0.072 | [6] -0.019 | [7] 0.157 | [8] 0.023 | [9] -0.045 | [10] 0.005

NAA38 isoform 2 (UniProt Q9BRA0)
UniProt Q9BRA0, sequence (Q9BRA0 whole entry, looked up): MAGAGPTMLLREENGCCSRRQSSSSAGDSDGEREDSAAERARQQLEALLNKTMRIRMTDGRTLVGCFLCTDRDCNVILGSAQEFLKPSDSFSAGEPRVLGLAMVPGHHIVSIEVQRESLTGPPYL
inactive: [1] 0.139 | [2] 0.083 | [3] 0.092 | [4] -0.003 | [5] 0.034 | [6] 0.015 | [7] 0.044 | [8] -0.016 | [9] -0.009 | [10] 0.082

NT5DC1 (UniProt Q5TFE4)
inactive: [1] 0.071 | [2] 0.001 | [3] 0.087 | [4] -0.019 | [5] 0.087 | [6] -0.008 | [7] 0.02 | [8] 0.02 | [9] 0.008 | [10] 0.028

NUMBL (UniProt Q9Y6R0)
UniProt Q9Y6R0, sequence (Q9Y6R0 whole entry, looked up): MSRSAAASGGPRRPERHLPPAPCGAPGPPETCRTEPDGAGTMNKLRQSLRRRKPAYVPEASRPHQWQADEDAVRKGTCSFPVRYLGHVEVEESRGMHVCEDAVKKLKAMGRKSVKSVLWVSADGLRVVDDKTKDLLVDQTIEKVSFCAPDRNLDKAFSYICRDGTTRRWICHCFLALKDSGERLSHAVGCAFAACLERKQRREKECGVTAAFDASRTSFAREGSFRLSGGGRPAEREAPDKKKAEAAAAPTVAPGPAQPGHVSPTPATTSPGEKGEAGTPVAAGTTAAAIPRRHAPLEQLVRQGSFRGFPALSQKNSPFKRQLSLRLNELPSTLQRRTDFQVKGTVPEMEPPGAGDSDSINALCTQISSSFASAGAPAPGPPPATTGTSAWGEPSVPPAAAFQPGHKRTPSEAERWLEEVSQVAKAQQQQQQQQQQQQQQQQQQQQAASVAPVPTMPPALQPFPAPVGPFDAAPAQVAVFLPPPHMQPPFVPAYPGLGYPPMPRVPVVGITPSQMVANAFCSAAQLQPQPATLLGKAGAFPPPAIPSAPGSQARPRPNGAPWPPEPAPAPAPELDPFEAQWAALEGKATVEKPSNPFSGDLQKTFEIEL
inactive: [1] -0.001 | [2] 0.021 | [3] -0.026 | [4] -0.095 | [5] 0.085 | [6] -0.047 | [7] 0.042 | [8] 0.056

NDUFA6 (UniProt P56556)
UniProt P56556, sequence (P56556 whole entry, looked up): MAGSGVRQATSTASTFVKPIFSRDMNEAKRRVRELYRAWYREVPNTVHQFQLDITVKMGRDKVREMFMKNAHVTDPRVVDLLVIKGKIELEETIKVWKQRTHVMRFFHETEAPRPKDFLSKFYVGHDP
inactive: [1] 0.014 | [2] 0.133 | [3] 0.11 | [4] -0.015 | [5] -0.045 | [6] 0.002 | [7] 0.104 | [8] 0.042 | [9] -0.031 | [10] -0.008

MNAT1 (UniProt P51948)
inactive: [1] 0.01 | [2] 0.04 | [3] -0.066 | [4] 0.012 | [5] -0.012 | [6] 0.008 | [7] 0.002 | [8] -0.002 | [9] -0.067 | [10] -0.01
